Source: the supplement of paper PMC10849652
The full data set covers some 7,900 targets. This sample favours those with a hit. About 0.6% of all pairs of compound and target were hits. Unmarked numbers belong to inactive results.

Tests used:
Test in all cases: log2 fold change, soluble protein after heating vs DMSO (PISA); higher = thermal stabilisation; K562 cells, 10 uM, 30 min; active = over 0.2 and 3.5 SD of the protein, either way, in both replicates (recomputed)
[1] = compound: C#Cc1cccc(Nc2ncnc3cc(OCCOC)c(OCCOC)cc23)c1 [erlotinib]
Summary of the method: (§1)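 Aliquots of K562 cells (2×10^6 cells/mL) treated with 10 μM compound for 30 min were heated for 3 min over 48°C-58°C. After pooling and extraction in PBS with 0.5% NP-40 at 4°C, soluble protein from a 21,000xg, 90 min spin was quantified by TMTpro 16plex LC-MS/MS with channel sums equalised. Thermal stability is expressed against control samples, from duplicates, as a log2 fold change.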

[2] = compound: C/C(=N\NC(=O)C1=CC(=CC=C1)S(=O)(=O)N2CCOCC2)/C3=C(C=CC(=C3)Cl)O
Summary of the method: as §1

[3] = compound: C1=CC(=C(C=C1Cl)C2=NC3=NC=CN=C3C(=N2)NC4=CC=NC=C4)F
Summary of the method: as §1

[4] = compound: C1=CC(=CC=C1C2=NC3=C(N2)C=C(C=C3)C(=O)N)OC4=CC=C(C=C4)Cl
Summary of the method: as §1

[5] = compound: C1=CC2=C(C=CC(=C2)/C=C\3/C(=O)NC(=NCC4=CC=CS4)S3)N=C1
Summary of the method: as §1

[6] = compound: C1=CC2=NC=CN=C2C=C1/C=C/3\C(=O)NC(=O)S3
Summary of the method: as §1

[7] = compound: C1=CC=C(C=C1)C2=NC(=C(N2)C3=CC=NC=C3)C4=CC(=C(C=C4)Cl)O
Summary of the method: as §1

[8] = compound: C1=CC=C2C(=C1)C3=NNC4=CC=CC(=C43)C2=O
Summary of the method: as §1

[9] = compound: C1CCN(C1)C(=O)NC2=CC=CC(=C2)NC3=NC=C(C(=N3)NCCC4=CN=CN4)Br
Summary of the method: as §1

[10] = compound: C1CN(CCC1(CC2=CC=C(C=C2)Cl)N)C3=NC=NC4=C3C=CN4
Summary of the method: as §1

[11] = compound: C1COCCN1CCN2C3=CC=CC=C3N=C2NC(=O)C4=CC(=CC=C4)[N+](=O)[O-] [IRAK-1-4 Inhibitor I]
Summary of the method: as §1

[12] = compound: C=CC(=O)N1CCC[C@@H](n2nc(-c3ccc(Oc4ccccc4)cc3)c3c(N)ncnc32)C1 [ibrutinib]
Summary of the method: as §1

[13] = compound: CC(=O)c1cnc2ccc(-c3cc(Cl)c(O)c(Cl)c3)nc2c1N[C@H]1CC[C@H](CN(C)C)CC1
Summary of the method: as §1

[14] = compound: CC(C)(C)Cn1c(N)nc2ccc(-c3[nH]c(C(C)(C)C)nc3-c3ccc(F)cc3)nc21 [ralimetinib]
Summary of the method: as §1

[15] = compound: CC(C)(O)CC(=O)NCCn1ccc2ncnc(Nc3ccc(Oc4cccc(C(F)(F)F)c4)c(Cl)c3)c21
Summary of the method: as §1

[16] = compound: CC(C)C1=C2N=C(C=C(N2N=C1)NCC3=CC=CC=C3)NCCCCCCN
Summary of the method: as §1

[17] = compound: CC(C)C[C@@H](C=O)NC(=O)[C@H](CC(C)C)NC(=O)[C@H](CC(C)C)NC(=O)OCc1ccccc1
Summary of the method: as §1

[18] = compound: CC(C)N(C[C@H]1O[C@@H](n2cnc3c(N)ncnc32)[C@H](O)[C@@H]1O)[C@H]1C[C@@H](CCc2nc3cc(C(C)(C)C)ccc3[nH]2)C1 [pinometostat]
Summary of the method: as §1

[19] = compound: CC1=C(C(CC(=O)N1)C2=CC=C(C=C2)C(F)(F)F)C(=O)NC3=C(C=C4C(=C3)C=NN4)F
Summary of the method: as §1

[20] = compound: CC1=C(C2=C(C=C1)C(=O)C3=CC=CC=C3N2CCCN)C
Summary of the method: as §1

Chain of UniProt Q9H0R6 (Q9H0R6 whole entry, looked up): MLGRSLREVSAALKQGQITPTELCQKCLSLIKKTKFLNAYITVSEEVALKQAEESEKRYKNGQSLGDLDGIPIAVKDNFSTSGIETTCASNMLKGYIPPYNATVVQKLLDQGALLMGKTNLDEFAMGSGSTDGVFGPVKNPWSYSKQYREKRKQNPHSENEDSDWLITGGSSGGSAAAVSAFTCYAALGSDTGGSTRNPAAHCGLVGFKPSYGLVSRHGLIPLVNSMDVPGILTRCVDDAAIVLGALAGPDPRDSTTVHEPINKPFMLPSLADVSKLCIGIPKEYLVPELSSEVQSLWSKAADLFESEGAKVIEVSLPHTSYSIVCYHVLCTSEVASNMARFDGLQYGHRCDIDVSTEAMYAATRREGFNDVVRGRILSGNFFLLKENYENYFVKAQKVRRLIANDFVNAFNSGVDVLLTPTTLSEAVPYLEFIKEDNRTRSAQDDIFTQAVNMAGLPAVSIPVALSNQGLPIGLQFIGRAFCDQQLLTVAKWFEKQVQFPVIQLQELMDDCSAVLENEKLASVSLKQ
Chain of UniProt P31323 (P31323 whole entry, looked up): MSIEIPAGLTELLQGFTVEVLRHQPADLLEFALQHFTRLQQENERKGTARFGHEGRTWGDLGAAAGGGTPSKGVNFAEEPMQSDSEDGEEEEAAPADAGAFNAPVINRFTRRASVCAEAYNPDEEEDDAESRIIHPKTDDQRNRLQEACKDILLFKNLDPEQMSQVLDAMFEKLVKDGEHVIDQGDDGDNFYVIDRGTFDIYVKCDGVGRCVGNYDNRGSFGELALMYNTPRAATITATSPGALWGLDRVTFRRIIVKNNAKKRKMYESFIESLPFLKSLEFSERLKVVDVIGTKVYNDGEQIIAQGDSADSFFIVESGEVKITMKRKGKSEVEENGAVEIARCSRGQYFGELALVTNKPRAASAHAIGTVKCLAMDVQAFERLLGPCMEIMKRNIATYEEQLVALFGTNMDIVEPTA
Chain of UniProt P10644 (P10644 whole entry, looked up): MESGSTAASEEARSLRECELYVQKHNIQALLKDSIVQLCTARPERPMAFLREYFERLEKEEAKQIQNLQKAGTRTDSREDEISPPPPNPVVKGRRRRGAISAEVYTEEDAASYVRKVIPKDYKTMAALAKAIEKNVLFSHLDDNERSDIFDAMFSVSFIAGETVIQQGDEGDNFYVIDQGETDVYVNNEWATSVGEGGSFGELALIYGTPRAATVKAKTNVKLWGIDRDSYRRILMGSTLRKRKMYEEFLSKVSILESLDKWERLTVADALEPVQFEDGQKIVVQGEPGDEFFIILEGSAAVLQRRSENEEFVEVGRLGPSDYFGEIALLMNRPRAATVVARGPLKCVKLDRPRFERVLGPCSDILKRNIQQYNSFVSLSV
Chain of UniProt Q13131 (Q13131 whole entry, looked up): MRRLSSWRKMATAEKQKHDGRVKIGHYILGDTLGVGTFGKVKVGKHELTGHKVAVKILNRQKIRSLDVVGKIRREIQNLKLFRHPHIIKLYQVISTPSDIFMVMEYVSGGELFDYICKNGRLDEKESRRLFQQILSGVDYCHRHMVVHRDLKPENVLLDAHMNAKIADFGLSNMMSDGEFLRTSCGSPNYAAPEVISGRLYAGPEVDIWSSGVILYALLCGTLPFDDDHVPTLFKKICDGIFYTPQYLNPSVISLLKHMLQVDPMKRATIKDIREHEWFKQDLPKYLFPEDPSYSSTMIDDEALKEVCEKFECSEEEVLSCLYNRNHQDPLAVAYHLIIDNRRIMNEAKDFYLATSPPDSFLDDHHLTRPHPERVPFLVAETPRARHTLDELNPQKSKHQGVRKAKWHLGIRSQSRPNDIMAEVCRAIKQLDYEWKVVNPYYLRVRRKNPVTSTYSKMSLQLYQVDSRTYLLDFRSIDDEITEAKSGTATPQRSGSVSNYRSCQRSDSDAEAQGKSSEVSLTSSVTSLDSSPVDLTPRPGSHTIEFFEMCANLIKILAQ
Chain of UniProt Q86UU1 (Q86UU1 whole entry, looked up): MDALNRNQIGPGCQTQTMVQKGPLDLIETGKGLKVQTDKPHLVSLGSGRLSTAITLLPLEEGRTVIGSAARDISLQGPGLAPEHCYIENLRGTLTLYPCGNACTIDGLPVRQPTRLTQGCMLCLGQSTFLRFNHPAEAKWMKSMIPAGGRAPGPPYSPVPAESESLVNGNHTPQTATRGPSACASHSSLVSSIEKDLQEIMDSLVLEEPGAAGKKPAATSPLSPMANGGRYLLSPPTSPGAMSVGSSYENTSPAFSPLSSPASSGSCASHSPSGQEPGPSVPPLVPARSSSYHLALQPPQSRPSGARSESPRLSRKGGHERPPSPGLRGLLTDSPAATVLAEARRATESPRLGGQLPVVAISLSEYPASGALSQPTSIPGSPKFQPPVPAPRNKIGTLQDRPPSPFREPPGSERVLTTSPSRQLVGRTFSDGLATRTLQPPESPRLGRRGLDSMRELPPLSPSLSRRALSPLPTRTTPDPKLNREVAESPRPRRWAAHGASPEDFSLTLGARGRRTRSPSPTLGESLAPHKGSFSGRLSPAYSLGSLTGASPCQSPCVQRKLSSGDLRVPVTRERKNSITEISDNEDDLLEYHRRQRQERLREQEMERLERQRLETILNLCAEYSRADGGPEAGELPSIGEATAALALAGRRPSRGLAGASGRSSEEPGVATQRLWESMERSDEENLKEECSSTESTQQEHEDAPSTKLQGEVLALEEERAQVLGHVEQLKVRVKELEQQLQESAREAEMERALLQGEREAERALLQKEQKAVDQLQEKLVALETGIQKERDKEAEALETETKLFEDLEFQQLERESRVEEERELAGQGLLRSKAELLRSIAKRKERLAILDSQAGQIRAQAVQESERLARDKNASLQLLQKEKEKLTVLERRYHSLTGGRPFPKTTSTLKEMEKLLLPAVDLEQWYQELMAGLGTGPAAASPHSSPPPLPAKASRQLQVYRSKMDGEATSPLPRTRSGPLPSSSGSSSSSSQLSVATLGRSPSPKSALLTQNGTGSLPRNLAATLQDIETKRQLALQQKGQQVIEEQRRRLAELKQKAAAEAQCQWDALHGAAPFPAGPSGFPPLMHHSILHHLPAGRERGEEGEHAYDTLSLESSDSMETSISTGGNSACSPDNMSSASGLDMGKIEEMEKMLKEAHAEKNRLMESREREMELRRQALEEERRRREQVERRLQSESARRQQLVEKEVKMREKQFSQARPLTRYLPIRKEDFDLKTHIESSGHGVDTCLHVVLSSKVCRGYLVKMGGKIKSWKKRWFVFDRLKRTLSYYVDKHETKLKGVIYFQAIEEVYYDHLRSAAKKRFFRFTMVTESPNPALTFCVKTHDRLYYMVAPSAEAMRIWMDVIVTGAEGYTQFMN
Chain of UniProt Q8IV08 (Q8IV08 whole entry, looked up): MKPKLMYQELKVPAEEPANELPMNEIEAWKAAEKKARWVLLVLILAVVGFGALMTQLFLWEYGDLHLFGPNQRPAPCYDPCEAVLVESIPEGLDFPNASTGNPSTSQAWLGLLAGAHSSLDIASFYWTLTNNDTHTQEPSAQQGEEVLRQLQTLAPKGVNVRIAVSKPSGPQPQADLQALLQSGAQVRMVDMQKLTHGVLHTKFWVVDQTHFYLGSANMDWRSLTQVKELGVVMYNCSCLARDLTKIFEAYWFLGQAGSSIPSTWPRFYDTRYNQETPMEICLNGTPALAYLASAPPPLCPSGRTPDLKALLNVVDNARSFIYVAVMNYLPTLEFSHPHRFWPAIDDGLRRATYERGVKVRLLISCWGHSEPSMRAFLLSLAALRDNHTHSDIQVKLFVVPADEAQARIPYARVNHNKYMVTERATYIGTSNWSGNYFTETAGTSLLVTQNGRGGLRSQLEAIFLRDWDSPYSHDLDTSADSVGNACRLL
Chain of UniProt Q8IZL8 (Q8IZL8 whole entry, looked up): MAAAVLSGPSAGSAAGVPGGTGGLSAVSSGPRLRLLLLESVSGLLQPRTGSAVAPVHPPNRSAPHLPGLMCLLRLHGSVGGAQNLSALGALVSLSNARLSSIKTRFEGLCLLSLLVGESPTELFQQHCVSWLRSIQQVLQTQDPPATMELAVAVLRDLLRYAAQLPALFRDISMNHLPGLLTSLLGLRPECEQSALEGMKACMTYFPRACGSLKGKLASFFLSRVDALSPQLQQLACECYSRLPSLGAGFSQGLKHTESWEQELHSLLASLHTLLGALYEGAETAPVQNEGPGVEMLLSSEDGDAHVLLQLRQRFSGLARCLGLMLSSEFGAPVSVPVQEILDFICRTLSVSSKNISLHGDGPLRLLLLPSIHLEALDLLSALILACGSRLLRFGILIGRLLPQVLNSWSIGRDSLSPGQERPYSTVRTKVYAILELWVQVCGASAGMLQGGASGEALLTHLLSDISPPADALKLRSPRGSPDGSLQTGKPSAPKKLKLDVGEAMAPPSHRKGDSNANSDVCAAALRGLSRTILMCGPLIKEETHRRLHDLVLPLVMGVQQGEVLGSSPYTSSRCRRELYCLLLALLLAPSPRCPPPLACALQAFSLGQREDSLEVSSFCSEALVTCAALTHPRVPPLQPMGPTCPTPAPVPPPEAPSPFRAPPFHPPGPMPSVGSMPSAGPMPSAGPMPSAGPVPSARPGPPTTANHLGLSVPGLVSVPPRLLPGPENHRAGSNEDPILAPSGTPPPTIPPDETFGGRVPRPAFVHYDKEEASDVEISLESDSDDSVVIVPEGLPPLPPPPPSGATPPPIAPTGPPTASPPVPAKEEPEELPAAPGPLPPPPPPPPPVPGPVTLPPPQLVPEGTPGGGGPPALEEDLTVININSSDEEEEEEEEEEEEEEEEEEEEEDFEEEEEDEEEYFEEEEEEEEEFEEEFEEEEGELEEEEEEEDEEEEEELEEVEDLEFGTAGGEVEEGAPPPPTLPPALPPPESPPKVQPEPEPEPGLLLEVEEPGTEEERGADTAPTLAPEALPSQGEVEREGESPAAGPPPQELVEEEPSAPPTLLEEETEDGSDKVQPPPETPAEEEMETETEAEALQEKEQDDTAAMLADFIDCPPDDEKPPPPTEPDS

Target | log2 fold change [1] | log2 fold change [2] | log2 fold change [3] | log2 fold change [4] | log2 fold change [5] | log2 fold change [6] | log2 fold change [7] | log2 fold change [8] | log2 fold change [9] | log2 fold change [10] | log2 fold change [11] | log2 fold change [12] | log2 fold change [13] | log2 fold change [14] | log2 fold change [15] | log2 fold change [16] | log2 fold change [17] | log2 fold change [18] | log2 fold change [19] | log2 fold change [20]
PELP1 (UniProt Q8IZL8) | 0.082 | 0.044 | -0.035 | 0.008 | -0.032 | -0.008 | 0.007 | -0.053 | -0.041 | 0.08 | 0.017 | -0.017 | -0.106 | 0.04 | -0.031 | 0.017 | -0.019 | 0.008 | 0.029 | -2.07 (active)
PIP4P2 (UniProt Q8N4L2) | 0.014 | -0.066 | 0.026 | 0.039 | 0.009 | 0.145 | 0.063 | -0.002 | 0.014 | -0.007 | -0.027 | 0 | -0.028 | 0.005 | 0.142 | -0.624 (active) | 0.011 | 0.012 | 0.028 | 0.033
PLD3 (UniProt Q8IV08) | -0.012 | 0.029 | 0.054 | 0.023 | 0.04 | 0.024 | -0.061 | 0.006 | 0.001 | 0.048 | 0.022 | -0.031 | -0.042 | -0.039 | -0.022 | -0.079 | 0.05 | -0.005 | 0.003 | -0.023
PXK (UniProt Q7Z7A4) | 0.062 | 0.019 | -0.006 | 0.022 | 0.074 | 0.018 | 0.251 (active) | 0.019 | 0.014 | 0.004 | 0.032 | 0.042 | -0.012 | 0.1 | -0.023 | -0.201 | 0.037 | 0.012 | -0.024 | 0.057
PDS5A (UniProt Q29RF7) | 0.225 | 0.132 | 0.04 | -0.227 | 0.05 | -0.176 | 0.14 | 0.108 | -0.25 | -0.267 | -0.168 | -0.041 | -0.063 | -0.012 | -0.344 | -0.61 | 0.272 | 0.045 | 0.221 | -0.103
POLR2G (UniProt P62487) | -0.041 | -0.011 | -0.001 | 0.025 | -0.078 | 0.044 | 0.063 | 0.014 | -0.033 | 0.071 | 0.001 | 0.078 | 0.329 (active) | -0.052 | -0.011 | 0.371 (active) | 0.012 | -0.044 | -0.053 | 0.268
PRKAR1A (UniProt P10644) | 0.078 | -0.084 | -0.037 | -0.027 | 0.116 | 0.018 | 0.066 | 0.139 | 0.128 | -0.017 | -0.068 | 0.035 | -0.049 | 0.268 | 0.041 | -0.149 | 0.041 | 0.131 | -0.084 | -0.127
PSMD6 (UniProt Q15008) | -0.024 | -0.041 | -0.042 | 0.017 | -0.056 | -0.007 | 0.09 | 0.053 | 0.002 | 0.016 | -0.037 | -0.036 | 0.081 | 0.087 | 0.05 | 0.038 | -0.221 (active) | 0.047 | 0.028 | 0.012
PHLDB1 isoform 2 (UniProt Q86UU1) | -0.02 | 0.03 | 0.099 | 0.027 | 0.165 | -0.093 | 0.008 | -0.125 | -0.048 | 0.025 | 0.014 | -0.055 | -0.832 (active) | 0.005 | -0.053 | -0.018 | 0.016 | -0.011 | 0.091 | 0.118
PRKAA1 isoform 2 (UniProt Q13131) | 0 | 0.026 | 0.084 | 0.045 | 0.018 | 0.013 | 0.012 | -0.051 | -0.034 | 0.012 | 0.046 | -0.006 | -0.343 (active) | -0.003 | -0.009 | -0.025 | -0.014 | -0.014 | 0.022 | 0.019
QRSL1 (UniProt Q9H0R6) | 0.024 | 0.052 | 0.118 | -0.002 | 0.06 | -0.023 | 0.071 | -0.032 | 0.017 | -0.116 | 0.016 | 0.023 | -0.025 | 0.001 | -0.071 | -0.231 (active) | -0.003 | -0.087 | 0.041 | 0.025
PDE12 (UniProt Q6L8Q7) | -0.023 | 0.018 | 0.052 | 0.027 | 0.001 | -0.008 | -0.015 | 0.054 | -0.04 | 0.026 | 0.118 | 0.015 | 0.085 | -0.036 | -0.006 | -0.032 | 0.03 | -0.031 | 0.01 | 0.033
PIR (UniProt O00625) | -0.027 | -0.058 | 0.025 | 0.464 (active) | 0.111 | 0.031 | -0.027 | 0.225 (active) | -0.053 | -0.002 | -0.016 | 0.019 | 0.016 | -0.056 | 0.073 | 0.011 | -0.042 | -0.01 | 0.015 | 0.037
PNPLA2 (UniProt Q96AD5) | 0.017 | 0.052 | 0.007 | -0.021 | 0.045 | 0.063 | -0.015 | -0.027 | 0.101 | -0.034 | -0.006 | 0.166 | -0.116 | -0.009 | 0.044 | -0.184 | 0.121 | -0.018 | -0.083 | -0.004
PRKAR2B (UniProt P31323) | -0.017 | 0.066 | -0.082 | 0.16 | -0.004 | 0.012 | -0.058 | -0.083 | -0.449 (active) | -0.636 (active) | -0.038 | -0.011 | -0.833 (active) | -0.039 | -0.007 | -0.068 | 0.044 | 0.108 | -0.075 | 0.022
